Source: PubChem BioAssay (NCI)
Compounds without any hit were thinned out: in the full panel of roughly 83,000, 20% have a hit.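 Cell lines were cultured in 96-well plates, exposed to a single compound concentration, and assessed for percent growth 48 hours later.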 A number with no mark means an inactive call. The source made the active and inactive calls. The calls were made as follows: active = growth percent below 10; inactive = the rest.

Tested on: MDA-MB-468 breast
Assay: NCI-60 one-dose screen, 48 h (100 = growth as untreated, 0 = no growth, -100 = all killed)
Conditions: 10 µM unless noted

| Compound | growth |
| --- | --- |
| COc1ccc(/C=C2\SC(=S)N(CCCN3CCOCC3)C2=O)c(OC)c1 | 87.4% |
| O=C(CNC(=O)c1cccc2ccccc12)Nc1ccccc1Oc1cccc(O)c1 | -3.16% [5 µM] (active) |
| Cc1ccnc(Nc2nc3ccccc3[nH]2)n1 | 119% |
| COc1cc(-c2csc(NC(=O)Nc3cccc(C(F)(F)F)c3)n2)cc(OC)c1OC | 19.3% |
| CCCCCCCCCCCCCCCCCCOc1ccccc1CC(=O)NCC[N+]1(C)CCCC1 | 3.53% (active) |
| CCOC(=O)C(CC(=O)O)=C(C(=O)OCC)C(=O)OCC | 97.1% |
| CNc1ccc(Br)cc1-c1n[nH]c(=O)[nH]c1=O | 120% |
| Cc1ccc(-c2cc(C(=O)Nc3ccc(S(=O)(=O)N4CCCCC4)cc3)[nH]n2)c(O)c1 | 38.8% |
| Nc1nc(Cl)c2c(C(F)(F)F)cn(CC3CCNCC3)c2n1 | 26.8% |
